Results taken from the supplement of paper PMC11537057.
Where a name gives a salt, the structure may show the parent alone. Screen size: about 1,700 compounds; about 15 (0.9%) showed activity. This is one part of a sample in which actives are shown more often than they occur.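 How the source made its calls: active = infection cut by 80% or more with cell growth above 90% in both runs; inactive = the rest.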

Tested on: HSV-1 strain 17 YFP-ICP4 in A549
Assay: HSV-1 infection relative to DMSO (ICP4-YFP per H2B-RFP signal); higher = more viral infection (less antiviral activity), active = hit call of the paper
Details: 10 µM; 48 h; MOI: 0.1
Procedure: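 Selleck FDA-approved library (L1300) screened in duplicate at 10 µM on A549 H2B-mRuby cells in 384-well plates, infected with HSV-1 strain 17 YFP-ICP4 at MOI 0.1 one hour before drug addition. Imaged after 2 days at 37°C. Cell growth (H2B-RFP) and infection (ICP4-YFP) are expressed as % of DMSO-treated wells. Hits: growth >90% and infection <20% of DMSO.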

SMILES	HSV-1 infection
Cc1c(O)cccc1C(=O)N[C@@H](CSc1ccccc1)[C@H](O)CN1C[C@H]2CCCC[C@H]2C[C@H]1C(=O)NC(C)(C)C [Nelfinavir Mesylate]	9.57% (active)
Cc1c(C(C)C)c(=O)n(-c2ccccc2)n1C [Propyphenazone (4-Isopropylantipyrine)]	98.5% (inactive)
CCCCCCC(=O)O[C@H]1CC[C@H]2[C@@H]3CCC4=CC(=O)CC[C@]4(C)[C@H]3CC[C@]12C [Testosterone Enanthate]	66.7% (inactive)
C=C[C@@H]1C[C@]1(NC(=O)[C@@H]1C[C@@H]2CN1C(=O)[C@H](C(C)(C)C)NC(=O)O[C@@H]1C[C@H]1CCCCCc1nc3ccc(OC)cc3nc1O2)C(=O)NS(=O)(=O)C1CC1 [Grazoprevir]	119% (inactive)
CCCCCCCCCCCCC[N+](C)(C)Cc1ccccc1 [Benzalkonium chloride]	65.3% (inactive)
NC(=O)[C@@H](CCC(F)(F)F)N(Cc1ccc(-c2ncon2)cc1F)S(=O)(=O)c1ccc(Cl)cc1	95.4% (inactive)
CCNC(=O)[C@@H]1CCCN1C(=O)[C@H](CCCN=C(N)N)NC(=O)[C@H](CC(C)C)NC(=O)[C@@H](C)NC(=O)[C@H](Cc1ccc(O)cc1)NC(=O)[C@H](CO)NC(=O)[C@H](Cc1c[nH]c2ccccc12)NC(=O)[C@H](Cc1cnc[nH]1)NC(=O)[C@@H]1CCC(=O)N1 [Alarelin Acetate]	90.9% (inactive)
CC1=C(C(=O)OC(C)C)C(c2cccc([N+](=O)[O-])c2)C(C(=O)OC2CN(C(c3ccccc3)c3ccccc3)C2)=C(N)N1 (stereo not given) [Azelnidipine]	121% (inactive)
O=C1/C(=C2\Nc3ccc(S(=O)(=O)O)cc3C2=O)Nc2ccc(S(=O)(=O)O)cc21 [Indigo carmine]	101% (inactive)
C[C@@H](O)[C@H]1C(=O)N2C(C(=O)O)=C(S[C@@H]3CN[C@H](C(=O)Nc4cccc(C(=O)O)c4)C3)[C@H](C)[C@H]12 [Ertapenem sodium]	109% (inactive)
CCC[C@@H]1C[C@@H](C(=O)N[C@@H]([C@H]2O[C@H](SC)[C@H](O)[C@@H](O)[C@H]2O)[C@@H](C)O)N(C)C1 [Lincomycin HCl]	15.9% (active)
CCC[C@@H]1C[C@@H](C(=O)N[C@@H]([C@H]2O[C@H](SC)[C@H](O)[C@@H](O)[C@H]2O)[C@H](C)Cl)N(C)C1 [Clindamycin]	83.9% (inactive)
CCC[C@@H]1C[C@@H](C(=O)N[C@@H]([C@H]2O[C@H](SC)[C@H](O)[C@@H](O)[C@H]2O)[C@@H](C)O)N(C)C1 [Lincomycin Hydrochloride Monohydrate]	86.4% (inactive)
CCC[C@@H]1C[C@@H](C(=O)N[C@@H]([C@H]2O[C@H](SC)[C@H](OP(=O)(O)O)[C@@H](O)[C@H]2O)[C@H](C)Cl)N(C)C1 [Clindamycin Phosphate]	125% (inactive)
CCC[C@@H]1C[C@@H](C(=O)N[C@@H]([C@H]2O[C@H](SC)[C@H](O)[C@@H](O)[C@H]2O)[C@H](C)Cl)N(C)C1 [Clindamycin HCl]	87.2% (inactive)
CC(C)C(Br)C(=O)NC(N)=O (stereo not given) [Bromisoval]	117% (inactive)
N#Cc1ccc(Oc2ccc3c(c2)COB3O)cc1 [Crisaborole (AN2728)]	95.1% (inactive)
CNC(C)Cc1ccccc1OC (stereo not given) [Methoxyphenamine Hydrochloride]	110% (inactive)
Nc1nc(CC(=O)Nc2ccc(CCNC[C@H](O)c3ccccc3)cc2)cs1 [Mirabegron]	104% (inactive)
O=C(O)CCn1c2c(c3ccccc31)C[C@H](NS(=O)(=O)c1ccc(F)cc1)CC2 [Ramatroban]	96.2% (inactive)
O=C(NC[C@H](O)CO)c1ccncc1Nc1ccc(I)cc1F	34.8% (inactive)
CC[C@H](C)[C@@H]1NC(=O)[C@H](Cc2ccc(O)cc2)NC(=O)[C@@H](N)CSSC[C@@H](C(=O)N2CCC[C@H]2C(=O)N[C@@H](CC(C)C)C(=O)NCC(N)=O)NC(=O)[C@H](CC(N)=O)NC(=O)[C@H](CCC(N)=O)NC1=O [Oxytocin (Syntocinon)]	82.7% (inactive)
CCS(=O)(=O)N1CCN(c2ccc(Nc3ncc(C(N)=O)c(NC4CC4)n3)cc2)CC1	25.3% (inactive)
CC(C)C[C@H](NC(=O)CNC(=O)[C@H](Cc1ccc(O)cc1)NC(=O)[C@H](CO)NC(=O)[C@H](Cc1c[nH]c2ccccc12)NC(=O)[C@H](Cc1cnc[nH]1)NC(=O)[C@@H]1CCC(=O)N1)C(=O)N[C@@H](CCCNC(=N)N)C(=O)N1CCC[C@H]1C(=O)NCC(N)=O [Gonadorelin Acetate]	117% (inactive)
NCC(=O)O [Glycine]	95.8% (inactive)
CCCN(CCc1cccs1)[C@H]1CCc2c(O)cccc2C1 [Rotigotine]	27.9% (inactive)
CCCCCCCN(CC)CCCC(O)c1ccc(NS(C)(=O)=O)cc1 (stereo not given) [Ibutilide Fumarate]	84.3% (inactive)
O.O.O.O=C([O-])C1[O][Sb]2[O]C(=O)C([O]2)C(C(=O)[O-])[O][Sb]2[O]C(=O)C1[O]2.[K+].[K+] (stereo not given) [Antimonyl potassium tartrate trihydrate]	80.2% (inactive)

SMILES	HSV-1 infection
COC(=O)C1=C(C#N)NC(C)=C(C(=O)OC(C)C)C1c1cccc([N+](=O)[O-])c1 (stereo not given) [Nilvadipine]	95.1% (inactive)
Cc1onc(-c2c(F)cccc2Cl)c1C(=O)N[C@@H]1C(=O)N2[C@@H]1SC(C)(C)[C@@H]2C(=O)O [Flucloxacillin sodium]	114% (inactive)
O=C(Nc1cccc2c(=O)cc(-c3nnn[nH]3)oc12)c1ccc(OCCCCc2ccccc2)cc1 [Pranlukast]	79.1% (inactive)
OB1OCc2cc(F)ccc21 [Tavaborole (AN-2690)]	115% (inactive)
CCOc1cc(N)c(Cl)cc1C(=O)NCC1CN(Cc2ccc(F)cc2)CCO1 (stereo not given) [Mosapride Citrate]	96.7% (inactive)
CCOc1cc(N)c(Cl)cc1C(=O)NCC1CN(Cc2ccc(F)cc2)CCO1 (stereo not given) [Mosapride]	97.6% (inactive)
C[N+]1(C)[C@@H]2C[C@@H](OC(=O)C(O)(c3cccs3)c3cccs3)C[C@H]1[C@@H]1O[C@@H]12 [Tiotropium Bromide hydrate]	100% (inactive)
CCOCCn1c(C2CCN(CCc3ccc(C(C)(C)C(=O)O)cc3)CC2)nc2ccccc21 [Bilastine]	107% (inactive)
CC1(C)S[C@@H]2[C@H](NC(=O)Cc3ccccc3)C(=O)N2[C@H]1C(=O)O.CCN(CC)CCOC(=O)c1ccc(N)cc1 [Penicillin G Procaine]	120% (inactive)
Cc1cncc(CN2CCC(=C3c4ccc(Cl)cc4CCc4cccnc43)CC2)c1 [Rupatadine Fumarate]	108% (inactive)
CO[C@H]1O[C@H](COS(=O)(=O)O)[C@@H](O[C@@H]2O[C@@H](C(=O)O)[C@@H](O[C@H]3O[C@H](COS(=O)(=O)O)[C@@H](O[C@@H]4O[C@H](C(=O)O)[C@@H](O[C@H]5O[C@H](COS(=O)(=O)O)[C@@H](O)[C@H](O)[C@H]5NS(=O)(=O)O)[C@H](O)[C@H]4O)[C@H](OS(=O)(=O)O)[C@H]3NS(=O)(=O)O)[C@H](O)[C@H]2OS(=O)(=O)O)[C@H](O)[C@H]1NS(=O)(=O)O [Fondaparinux Sodium]	104% (inactive)
O=c1c(-n2ccnn2)c[nH]n1-c1cc(N2CCOCC2)ncn1 [Molidustat (BAY 85-3934)]	81.4% (inactive)
CC(C)OC(=O)[C@H](C)N[P@](=O)(OC[C@H]1O[C@@H](n2ccc(=O)[nH]c2=O)[C@](C)(F)[C@@H]1O)Oc1ccccc1 [Sofosbuvir (PSI-7977, GS-7977)]	105% (inactive)
CC(C)OC(=O)OCOP(=O)(CO[C@H](C)Cn1cnc2c(N)ncnc21)OCOC(=O)OC(C)C [Tenofovir Disoproxil Fumarate]	86.9% (inactive)
CC(C)OC(=O)[C@H](C)N[P@](=O)(CO[C@H](C)Cn1cnc2c(N)ncnc21)Oc1ccccc1 [Tenofovir Alafenamide (GS-7340)]	2.77% (active)
CCN(C(=O)c1c(O)c2c(Cl)cccc2n(C)c1=O)c1ccccc1 [Laquinimod]	117% (inactive)
CC(=O)Nc1cccc(-n2c(=O)n(C3CC3)c(=O)c3c(Nc4ccc(I)cc4F)n(C)c(=O)c(C)c32)c1	43.8% (inactive)
Cc1ccccc1C(=O)Nc1ccc(C(=O)N2CCCC(O)c3cc(Cl)ccc32)c(C)c1 (stereo not given) [Tolvaptan]	68% (inactive)
Cc1[nH]c2ccccc2c1CCNCc1ccc(/C=C/C(=O)NO)cc1 [Panobinostat (LBH589)]	34.1% (inactive)
CC(C)C[C@H](NC(=O)[C@@H](NC(=O)c1cccc(-c2ccccc2)n1)[C@@H](C)O)B(O)O	106% (inactive)
CN(C(=O)c1ccc(F)cc1C(F)(F)F)C1CCN(c2nnc(-c3ccnn3C)c3ccccc23)CC1	113% (inactive)
Cc1cn([C@H]2C[C@H](N=[N+]=[N-])[C@@H](CO)O2)c(=O)[nH]c1=O [Zidovudine]	89.6% (inactive)
O=c1[nH]c(=O)n([C@H]2C[C@H](O)[C@@H](CO)O2)cc1/C=C/Br [Brivudine]	2.36% (active)
Cc1cn([C@H]2O[C@@H](CO)[C@H](O)[C@H]2F)c(=O)[nH]c1=O [Clevudine]	114% (inactive)
Cc1cn([C@@H]2C[C@@H](O)[C@H](CO)O2)c(=O)[nH]c1=O [Telbivudine]	139% (inactive)
O=c1[nH]c(=O)n([C@H]2C[C@H](O)[C@@H](CO)O2)cc1I [Idoxuridine]	2.44% (active)
O=c1[nH]c(=O)n([C@H]2C[C@H](O)[C@@H](CO)O2)cc1C(F)(F)F [Trifluridine]	20.6% (inactive)
